The list is not random: actives were taken first. Their share in the collection is about 3.2%.
BRCT PPI green = BRCA1 BRCT-phosphoprotein interaction inhibition; P38398; BRCA1 BRCT-phosphopeptide binding, green fluorescence polarization; Potency, µM (titrated, usually from 76.9 µM), hits mostly inhibitors; 75,000 compounds, 0.05% hits; AID 875
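Compounds were incubated for 12 min at room temperature with a complex of 100 nM fluorescein-tagged pBACH1 decapeptide and 250 nM His-tagged BRCT protein. Buffer was phosphate pH 7.3 with EDTA, DTT and Tween 20. Disruption of binding lowers the polarization signal.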
YjeE inh = inhibitors of E. coli YjeE (TsaE); P0AF67; purified YjeE enzyme, qHTS inhibition assay; Potency, µM; 71,000 compounds, 0.05% hits
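Purified YjeE (10 uM) with BODIPY Texas Red-labeled ADP probe (2 uM); compounds pin-transferred, 15 min at room temperature. Binding inhibition read as decreased fluorescence polarization; ADP titration as control.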
DNA Pol III inh = inhibitors of bacterial DNA polymerase III holoenzyme | reconstituted DNA polymerase III holoenzyme replication, biochemical | Potency, µM (series often up to 57.1 µM) | 71,000 compounds, 0.25% hits | AID 603
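Reconstituted *E. coli* holoenzyme (0.35 nM Pol III, 1 nM beta, 154 nM SSB, 2 nM primase) was preincubated with compound for 15 min at RT. Synthesis on 1.4 nM ssM13Gori ran 35 min, then was stopped with PicoGreen/EDTA and read as dsDNA fluorescence.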
BRCT PPI red = BRCT-phosphoprotein interaction inhibition (red fluorophore); 75,000 compounds, 0.03% hits; Potency, µM (series often up to 76.9 µM), most hits filed as inhibitors; AID 892; BRCT-phosphopeptide binding, red fluorescence polarization
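Fluorescence polarization: 100 nM His-tagged BRCA1 BRCT with 100 nM TAMRA-labelled phospho-BACH1 decapeptide, phosphate buffer pH 7.3 with 150 mM NaCl, DTT, 0.01% Tween 20; 12 min RT. Binding inhibition seen as FP decrease.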
HEK293 cAMP cs = parental HEK293 cAMP activation (counter-screen) | 73,000 compounds, 2.5% hits | Potency, µM (titrated, usually from 57.1 µM), usual class: activators | parental HEK293 CNG cAMP sensor, membrane potential fluorescence | AID 938; also: nearly all actives have a fitted effect of over 55% in size
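Parental HEK 293 cells stably expressing a modified CNG channel (no TSHR) report cAMP rise as membrane depolarization. Membrane potential dye with 100 uM RO 20-1724 was loaded for 60 min at room temperature, then compound added for 30 min; fluorescence read at 590 nm.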
TSHR agonist = TSH receptor (human) agonism | P16473 | HEK293-CNG-TSHR cells (CNG channel as cAMP sensor), membrane potential dye, cAMP | Potency, µM (doses to about 57.1 µM), most hits filed as activators | 73,000 compounds, 0.48% hits | AID 926; active = well fitted activation curve with a large enough effect in the main read-out, with a control signal flat, not every such curve was filed as active; inconclusive = small, poorly fitted or top-dose-only effect, or a change in a side signal; inactive = no such curve, though single readings can be large or run the other way; reference of the percent scale not stated here;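 also: the control signal comes from parental cells without the receptor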
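HEK 293 cells stably expressing TSHR and a cAMP-gated CNG channel; parental CNG-only cells as counterscreen. Cells preloaded 60 min with membrane potential dye plus 100 uM RO 20-1724, then compound 30 min; fluorescence read at 590 nm.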
Hits are given with their value; - = inactive; ? = inconclusive; . = not tested or not shown; [ ] = remark or other dose. Unless noted, calls follow the shape of the dose curve; as a rule, active = well fitted curve in the direction sought with a large enough effect; inconclusive = small, poorly fitted or top-dose-only effect, or another doubt; inactive = no such curve, though single readings can be large; an effect the other way counts as inactive or inconclusive.

SMILES	BRCT PPI green	YjeE inh	DNA Pol III inh	BRCT PPI red	HEK293 cAMP cs	TSHR agonist
COc1ccc(-c2nc3cnc(OC)nc3n(C[C@H]3CCCO3)c2=O)cc1	-	-	-	-	20µM	?
CCC(=O)N1CCN(c2nc(-c3ccccc3)c3c(c2C#N)CCCC3)CC1	-	-	-[11.4 µM]	-	4µM	?
O=C(Nc1sc2c(c1C(=O)NC1CCCCC1)CCC2)c1ccco1	-	-	-	-	-	16µM
Cc1nc2ncnn2c(Nc2ccc3c(c2)OCO3)c1Cc1ccccc1	-	-	-	-	25.1µM	?
Cc1cccc(-n2c(N)cc(=O)nc2SCC(=O)Nc2cc(C)on2)c1	-	-	-	-	-	-
COc1cc(CN(C(=O)c2ccco2)c2ccc(C)cc2)ccc1O	-	-	-	-	-	-
OCC1OC(n2cnc3c(Cl)nc(Cl)nc32)C(O)C1O (configuration not stated)	-	.	.	-	.	.
COc1ccccc1NC(=O)CSc1nnc(Cc2cccn2C)n1CCc1ccccc1	-	-	-	-	20µM	?
O=[N+]([O-])c1cccc2cn[nH]c12	-	-	-	-	-	-
CCOC(=O)Cn1nnnc1C(CC)N(Cc1cc2ccc(C)cc2[nH]c1=O)C1CCCC1 (configuration not stated)	-	-	-	-	16µM	?
Cc1ccc(-c2nnc(CSc3nnc(COc4ccccc4)n3-c3ccccc3)o2)cc1	-	-	-	-	25µM	?
COc1ccc(CNc2cc(-c3ccccc3C)ncn2)c(OC)c1	-	-	-	-	16µM	?
Cn1cccc1C(=O)N1CCC[C@@]2(CCN(c3ccncc3)C2)C1	-	-	-	-	5µM	?
CCOC(=O)c1c(NC(=O)Cc2cccs2)sc(C)c1C	-	-	-	-	25.1µM	?
O=C(NCC(=O)N(Cc1cccs1)C(C(=O)NC1CCCC1)c1ccncc1)c1ccco1 (configuration not stated)	-	-	-	-	-	-
CCOC(=O)N1CCC(n2c(SCC(=O)NCCC3=CCCCC3)nc3ccccc3c2=O)CC1	-	-	-	-	6.3µM	?
COc1cc(C2NC(=O)NC(c3ccccc3)=C2C(C)=O)ccc1OCC(=O)O (configuration not stated)	-	-	-	-	31.6µM	?
Cn1c(C(=O)N(Cc2ccccc2)Cc2ccccn2)cc2sccc21	-	-	-	-	15.8µM	?
COc1ccc(N(C(=O)c2ccco2)S(=O)(=O)c2cccs2)cc1	-	-	-	-	?	?
O=C(c1cccc(F)c1)N1CCC2(CCCN(c3cccc(-c4ccccc4)c3)C2)CC1	-	-	-	-	1.26µM	?
O=C(OCCN(C1=NS(=O)(=O)c2ccccc21)c1ccc(Cl)cc1)c1ccco1	-	-	-	-	16µM	?
COC(=O)[C@@]1(Cc2ccccc2)[C@H]2c3cc(C(=O)N4CCCC4)n(Cc4cc(F)cc5c4OCOC5)c3C[C@H]2CN1C(=O)c1ccccc1	-	-	-	-	2.5µM	?
COc1ccc(S(=O)(=O)Nc2ccc3c(c2)OCO3)cc1OC	-	-	-	-	-	-
CCC(=O)N1CCc2cc(Br)cc(S(=O)(=O)NCC3CCCO3)c21 (configuration not stated)	-	-	-	-	-	-[11.4 µM]
CCCC(C(=O)NCc1ccco1)N(C(=O)CNS(=O)(=O)c1ccccc1)c1ccccc1OC (configuration not stated)	-	-	-	-	25µM	?
SMILES	BRCT PPI green	YjeE inh	DNA Pol III inh	BRCT PPI red	HEK293 cAMP cs	TSHR agonist
Cn1c(SCC(=O)NC2CCCC2)nnc1-c1ccc(S(=O)(=O)N2CCOCC2)cc1	-	-	-	-	25µM	?
O=C(CCC1N=C2c3ccccc3N=C(SCc3ccc(Cl)cc3)N2C1=O)NCc1ccco1 (configuration not stated)	-	-	-	-	20µM	?
Cc1ccc(C)c(OCCCC(=O)Nc2ccc(N3CCOCC3)cc2)c1	-	-	-	-	-	-
COc1ccc(C(=O)N2CCC[C@@]3(CCN(c4ccccc4)C3)C2)cc1	-	-	-	-	13µM	?
CCOc1ccccc1CN(CCc1ccc2c(c1)OCO2)Cc1ccccn1	-	-	-	-	16µM	?
CN(C)C(=O)[C@]1(C)C[C@H]1[C@H](NC(=O)CNC(=O)[C@@H]1CCCN1C(=O)[C@]1(C)C[C@H]1[C@H](NC(=O)OCc1ccccc1)c1ccccc1)c1ccccc1	-	-	-	-	-	-

From PubChem
